# Data reported in the supplement of paper PMC6555819.
# Key:
# Experiment in all cases: PBM binding z-score (relative to random genomic background probes); higher = stronger binding; sequences stand for … in GC…GCGATTGACAGCGTAGAATGAAGG
# [1] = system: LXRa:RXRa (NR concentration 270 nM, RXRa partner concentration 90 nM)
# Outline: (§1)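 Custom Agilent 4×180K protein-binding microarrays carried double-stranded probes, each with a 34-nt variable region. These regions held direct-repeat seeds, single-nucleotide variants, half-site ablations and random human genomic background sequences. Ligand-free nuclear receptor dimers were incubated on the arrays for 1 h, antibodies against each partner (one per run) detected binding, and scanned fluorescence was regression-normalized. Binding z-scores take the random background probes as reference.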
# [2] = system: LXRa homodimer (NR concentration 270 nM)
# Outline: as §1
# [3] = system: LXRb homodimer (NR concentration 270 nM)
# Outline: as §1
# [4] = system: PPARg:RXRa (NR concentration 180 nM, RXRa partner concentration 90 nM)
# Outline: as §1
# [5] = system: PPARg:RXRa 270nM:90nM, anti-RXR (NR concentration 270 nM, RXRa partner concentration 90 nM)
# Outline: as §1
# [6] = system: PPARg:RXRa 30nM:10nM, anti-RXR (NR concentration 30 nM, RXRa partner concentration 10 nM)
# Outline: as §1
# [7] = system: PPARg:RXRa 90nM:30nM, anti-RXR (NR concentration 90 nM, RXRa partner concentration 30 nM)
# Outline: as §1
# [8] = system: PPARg:RXRa DBDmut IVT, anti-RXR (DBD mutation: RXRa K156A/R161A, NR concentration 270 nM, RXRa partner concentration 90 nM)
# Outline: as §1
Sequence,PBM binding z-score [1],PBM binding z-score [2],PBM binding z-score [3],PBM binding z-score [4],PBM binding z-score [5],PBM binding z-score [6],PBM binding z-score [7],PBM binding z-score [8]
CGCACTAGGTCATCCAGGACAGTGAATACATTGA,2.83,0.736,0.107,7.36,6.27,3.65,5.62,7.71
GCTGCGAGGTCAACTGATGGTCAGCTAAAGCTCG,5.87,1.54,1.67,6.28,6.33,2.91,5.05,3.65
AATAAAGGGTCATCGTAGGCCAGAGTACGCACAG,6.44,3.35,2.31,7.14,6.58,3.39,5.44,3.16
TCTGCTAGGTCATCGATGGTCAGCTAATCTGCTA,3.21,-0.333,-0.256,1.74,3.32,1.82,2.45,3.54
TGTCAACGTTCAAAGGTAACGTAAGTATCCACAC,0.794,-0.182,0.0417,2.58,2.69,1.18,2.07,-0.155
CCTAGTGGGCCAAGGTCATTGATCAGTCAAAGCA,2.91,0.693,-0.381,4.1,4.29,1.64,3.71,3.98
GCTAGTTGGTCAGTAAAATGTCACACACCGGTCG,0.173,-0.0317,-0.257,0.556,-0.103,-0.158,0.223,0.762
ACGCGGAGGACAAAGGTCAGAGCTACGCCAGTGA,4.13,1.02,0.25,7.04,6.29,4.31,6.15,0.442
CGTCCAAGGTCATAGAGGTCAGTGAATGCCGAGT,6.21,5.25,1.36,5.9,6.21,2.57,4.71,4.3
TAGCCGAGGTCATTCAGGGGCCAGTATAGAAAGC,6.28,2.47,2.89,6.14,5.81,2.43,4.55,1.75
CGAACTAGGTCGCCAGGACAGTGAAGAGGTTGGA,0.158,-0.593,-0.928,2.71,2.49,0.111,1.62,5.94
AATACAGGGTCATCGTACGCCAGAGTACGCACAG,6.21,2.87,1.54,7.02,6.25,2.92,5.21,2.92
CCTACTGGGCCAAAAAGTTCATTGATGCCGATAA,1.47,2.92,-0.369,1.09,1.53,0.0164,1.05,3.74
CGAACGAGGTCAAAGGACAGTGAAAGGCGACGTA,5.87,0.528,1.21,8.64,7.62,5.48,8.31,5.27
AACGAAAGGTCGAAGGTGAGTATACCCACCCGAA,3.94,0.129,0.37,4.7,4.9,2.35,3.92,0.349
ATATGTAGGTTAGCTGGGGTCATTCACACTAGGC,5.86,3.53,1.66,5.47,5.14,2.95,4.69,6.87
CCGACTGGGGCAAGGTCACCATAACGCACAGCCA,2.82,0.471,-0.792,4.78,4.63,2.12,3.78,3.03
CGTCCAAGGTCACAGAGGTCAGTGAATGCCGAGT,6.12,5.07,1.08,7.01,6.54,3.38,5.63,4.6
CGTCCGAGGTCAAGGTCAGTGAAAGAGACTCGAA,6.22,1.31,1.54,7.82,7.45,3.9,6.47,4.18
CCTTACGGGTAACGAGGTTATAGCACGACGAGCG,0.424,-0.553,-0.211,1.49,1.14,0.156,0.641,1.07
AGAATGAGGTCATACGTAGATCAGGGAAGAAAGT,6,1.75,1.92,7.83,7.25,4.88,6.67,6.81
CGAACTAGGTCAAGGCCAGTGAATCTCCGCACGC,2.42,0.284,-0.563,7.33,6.58,3.87,6.13,8.07
CGAACTAGGTCGTCCAGGACAGTGAATACATTGA,0.121,-0.214,-0.486,2.47,1.89,0.4,1.39,5.71
AGAACGAGGTCACGCTGAGTTGATAGCAGAGTAG,6.2,0.912,0.705,9.52,8.1,6.32,7.52,6.78
TGTCAAAGTTCAAAGGTGACGTAAGTATCCACAC,6.41,4.7,1.8,9.47,7.89,6.06,7.61,0.732
TAGCCTAGTTCATTCAGGGGCCAGTATAGAAAGC,0.593,0.155,0.584,0.203,0.273,-0.157,0.0192,1.65
GATACAGGGTCAGCTACAGGCCAGAGTATGGAAA,2.54,-0.531,-0.596,4.13,3.43,0.683,2.17,1.22
AGAATGAGGTCACCAAAGATCAGGGAAACGCTTG,6.5,1.08,0.991,8.68,8.01,5.4,7.63,7.14
ATCGAAAGGTCGAAGGTGCGTATACCCACCCGAA,3.22,0.0571,0.0928,3.21,3.25,1.01,2.44,-0.0152
